DT40 TDP1 CPT: DT40-hTDP1 cell growth loss with CPT; chicken DT40 Tdp1-/-;hTDP1 cells + 20 nM CPT, ATP luminescence, 48 h; Potency, µM (doses to about 46.2 µM), actives largely listed as inhibitors; 12% of 420,000 active; AID 686979; note: nearly all actives have a fitted effect of over 55% in size
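Chicken DT40 Tdp1-/- cells stably complemented with human TDP1 were seeded at 400 cells/well in medium containing 20 nM camptothecin, exposed to pin-transferred compounds, and grown at 37 °C for at least 48 hr. Viability was read as ATP luminescence.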
HT1080 IDH1KD tx: kills HT-1080 cells with IDH1 knockdown; 2% of 360,000 active; HT-1080 IDH1 knockdown viability, ATP luminescence, 48 h; Potency, µM (series often up to 46.1 µM), usual class: cytotoxic
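IDH1KD HT-1080 cells, 750/well, RPMI + 5% FBS; compound pinned after 2 h settling; 48 h, 37 °C; CellTiter-Glo luminescence; % activity normalised to DMSO and no-cell wells; curves fitted, classed by r2 and efficacy.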
HT1080-NT tox: kills 2HG-producing HT-1080-NT fibrosarcoma cells | HT-1080-NT fibrosarcoma viability, CellTiter-Glo ATP luminescence, 48 h | Potency, µM (series often up to 46.1 µM), hits mostly cytotoxic | 1.6% of 360,000 active | AID 686970;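 note: NT is the 2HG producing partner of a matched IDH1 knockdown line; nearly all actives have a fitted effect of over 55% in size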
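Fibrosarcoma NT cells, 750 per well in 5% FBS RPMI, were exposed to compound for 48 hours. Viability: CellTiter-Glo luminescence.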
IL1B secr inh: inhibitors of inflammasome signaling (IL-1 beta secretion); THP-1 LPS/ATP IL-1B secretion, AlphaLISA, 16 h; hits give low values; 4.7% of 360,000 active; activity change, % at 57.5 µM; AID 743279; in the data active = activity change below about -50%; inconclusive = mostly about -30% to -49%
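Secreted IL-1B measured by AlphaLISA bead assay after 16 h compound exposure of THP-1 cells; compounds (final up to 57.5 uM) added 1 h before LPS (250 ng/mL) and ATP (1.25 mM) stimulation; lower signal means less secretion.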
TDP1 cell noCPT: qHTS for Inhibitors of human tyrosyl-DNA phosphodiesterase 1 (TDP1): qHTS in cells in absence of CPT. 15% of 420,000 active. DT40 Tdp1-/- hTDP1 cells, no CPT, ATP luminescence, 48 h. AID 686978, 2013. Potency, µM (top dose mostly 46.2 µM), most hits filed as inhibitors; note: nearly all actives have a fitted effect of over 55% in size
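Readout: luminescence from CellTiter-Glo after 30 min in the dark at RT. Cells: DT40 Tdp1-/- with stable hTDP1, 400/well. Exposure: compounds alone, ≥48 hr, 37 °C.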
Of the large screens only hits and unclear results are named; the others gave an inactive call. Rows were chosen to be rich in hits. Some 19% of all compounds tested hit in one or more screens of this group. Unless noted, calls come from the whole dose curve; as a rule, active = well fitted curve in the direction sought with a large enough effect; inconclusive = small, poorly fitted or top-dose-only effect, or another doubt; inactive = no such curve, though single readings can be large; an effect the other way counts as inactive or inconclusive.

CCOCCOC(=O)c1cccc2c1-c1ccccc1C2=O	none
COc1cccc(/C=N/NC(=O)c2cccc([N+](=O)[O-])c2)c1OS(=O)(=O)c1ccccc1	DT40 TDP1 CPT inconclusive, TDP1 cell noCPT 16µM
CCCCCCCCC[n+]1cccc2c3ccccc3ccc21	DT40 TDP1 CPT 0.58µM, HT1080 IDH1KD tx 10µM, HT1080-NT tox 7.3µM, TDP1 cell noCPT 0.46µM
O=C(NNc1ccccc1F)C1CCC1	none
O=C(NNC(=O)c1ccc2ccccc2c1O)c1ccccc1Cl	DT40 TDP1 CPT inconclusive, HT1080 IDH1KD tx inconclusive, TDP1 cell noCPT 13µM
O=C1CC(N2CCN(C(c3ccccc3)c3ccccc3)CC2)C(=O)N1Cc1ccc(N2CCCC2=O)cc1 (centres undefined)	none
O=C(c1noc2c1CCCC2)N1CCCC(N2CCN(c3ccccc3F)CC2)C1 (centres undefined)	DT40 TDP1 CPT 29.1µM, TDP1 cell noCPT inconclusive
Cc1cc(S(=O)(=O)Nc2cc3c(cc2N2CCOCC2)n(C)c(=O)n3C)ccc1F	DT40 TDP1 CPT 23µM, TDP1 cell noCPT 9.2µM (no result: HT1080 IDH1KD tx, HT1080-NT tox, IL1B secr inh)
O=c1c2ccccc2nc2n1C(CSCc1ccc(Cl)cc1Cl)CS2 (centres undefined)	DT40 TDP1 CPT 9.2µM, IL1B secr inh inconclusive, TDP1 cell noCPT 6.51µM
N#C/C(=C\C1=C(N2CCOCC2)C(=C/c2cccc([N+](=O)[O-])c2)/CC1)C(=O)Nc1ccccc1F	DT40 TDP1 CPT 9.2µM, TDP1 cell noCPT 10µM
CC1CC(Nc2ccccc2)c2ccccc2N1C(=O)c1ccncc1 (centres undefined)	DT40 TDP1 CPT 9.2µM, TDP1 cell noCPT 8.2µM
O=C(C=C1SCCS1)/C=C/c1ccco1	DT40 TDP1 CPT inconclusive, IL1B secr inh -92, TDP1 cell noCPT inconclusive
COc1ccc(-c2oc3ncnc(N)c3c2-c2ccccc2)cc1	TDP1 cell noCPT inconclusive
O=C(C[C@@H]1C/C=C\C[C@H](Cc2ccc(F)cc2)C(=O)OC[C@H]2CCCN2C1=O)N[C@H](CO)Cc1ccccc1	DT40 TDP1 CPT 13µM, TDP1 cell noCPT 14.6µM
C[C@@H]1CC=C[C@H]2[C@H]1C(=O)N(Cc1ccccc1)[C@H]2c1ccc2ccccc2c1/C=C/c1ccccc1	DT40 TDP1 CPT inconclusive, TDP1 cell noCPT inconclusive
Cc1ccc(NC(=S)N(CCCN2CCN(C)CC2)Cc2cccs2)cc1C	IL1B secr inh -60.8
O=C(NC(c1ccccc1)c1ccc2ccccc2n1)C1CCN(Cc2ccc(Oc3ccccc3)cc2)CC1 (centres undefined)	DT40 TDP1 CPT inconclusive, HT1080 IDH1KD tx 13µM, HT1080-NT tox inconclusive, IL1B secr inh inconclusive, TDP1 cell noCPT inconclusive
CCCNC(=O)C1(C)CCN(C(=O)c2cccc(Cl)c2)C1 (centres undefined)	HT1080-NT tox inconclusive
COc1cc(-c2cccc([C@H]3[C@@H]4C=CC[C@@H](C)[C@@H]4C(=O)N3Cc3ccccc3)c2)cc(OC)c1OC	DT40 TDP1 CPT 8.2µM, HT1080 IDH1KD tx inconclusive, HT1080-NT tox inconclusive, IL1B secr inh inconclusive, TDP1 cell noCPT 7.3µM
Cc1occc1C(=O)N/N=C/c1c[nH]c2ccccc12	none
COc1ccc(/C(O)=C/C(=O)C(=O)NNC(=O)c2ccccc2)cc1	none
CC(=O)Nc1ccc(C=NNc2ccc([N+](=O)[O-])cn2)cc1	DT40 TDP1 CPT 23.1µM
Cc1csc(C(C#N)C(=O)c2cc3ccccc3o2)n1 (centres undefined)	DT40 TDP1 CPT inconclusive, HT1080 IDH1KD tx inconclusive, HT1080-NT tox inconclusive, TDP1 cell noCPT inconclusive
CC(SCC(=O)NC(C)C1CC2CCC1C2)C(=O)O (centres undefined)	none
C[C@@H]1CN([C@H](C)CO)C(=O)CCCn2nncc2CO[C@@H]1CN(C)S(=O)(=O)c1cccc(F)c1	none

Source: PubChem BioAssay (National Center for Advancing Translational Sciences (NCATS))
